Results on 32 molecules are retold here after PubChem BioAssay (NCATS).

Structures are written as SMILES. Inconclusive results are not listed. Where a call stands in place of a potency, no number is given. Calls of active or inactive are those of the source. Calls follow the shape of the dose curve; as a rule, active = well fitted inhibition curve with a large enough effect; inconclusive = small, poorly fitted or top-dose-only effect; inactive = flat fitted curve, though single readings scatter.

The assay relates to MKL-2. As to the kind of experiment: qHTS assay to identify novel small-molecules to repurpose for Merkel cell carcinoma treatment (AID 1296009). Also: nearly all actives have a fitted effect of over 60% in size. The following applies: MCC and control cell lines, CellTiter-Glo viability, 72 h; series mostly up to 46 µM. The gist of the method:
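qHTS format: cells treated with library compounds in DMSO across 8 (NPC) or 11 (MIPE) concentrations. Readout after 72 hr at 37 degree celsius was CellTiter-Glo luminescence.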
`COc1cc(OC)c(OC)cc1C=O`: the Potency entry was “inactive”.

For the molecule `CC(C)(N)Cc1ccccc1Cl`, the Potency entry was “inactive”.

In the case of `CC(C)c1cccc(C(C)C)c1O`, the Potency result is “inactive”.

In the case of `CC(C)N(CCC(C(N)=O)(c1ccccc1)c1ccccn1)C(C)C` (configuration not stated), the Potency result was “inactive”.

With `C=CCC1(C(C)CC)C(=O)NC(=O)NC1=O` (configuration not stated), the Potency entry was “inactive”.

As for `COc1cccc([C@@]2(O)CCCC[C@@H]2CN(C)C)c1`, the Potency entry is “inactive”.

Regarding `C[N+]1(CCF)[C@@H]2CC[C@H]1CC(OC(=O)C(O)(c1ccccc1)c1ccccc1)C2` (some centres not stated), the Potency result is “inactive”.

With `CCCCCCCCCC(=O)O[C@H]1CC[C@H]2[C@@H]3CCC4=CC(=O)CC[C@@H]4[C@H]3CC[C@]12C`, the Potency entry is “inactive”.

Consider `O=C(O)CCCc1ccc(N(CCCl)CCCl)cc1`, for which the Potency result was “inactive”.

As to `O=c1oc2ccccc2c(O)c1Cc1c(O)c2ccccc2oc1=O`, the Potency entry is “inactive”.

For the molecule `CC(=O)C1CCOC1=O` (configuration not stated), the Potency entry is “inactive”.

Turning to `O=C(O)c1ccc(=O)[nH]c1`, the Potency result was “inactive”.

Regarding `CCOC(=O)CC(SP(=S)(OC)OC)C(=O)OCC` (configuration not stated), the Potency result was “inactive”.

As to `CC(C)(C)NCC(O)c1cc(Cl)c(N)c(C(F)(F)F)c1` (configuration not stated), the Potency entry was “inactive”.

With `Clc1ccccc1N1CCNCC1`, the Potency entry is “inactive”.

As to `NNc1ccccc1`, the Potency result is “inactive”.

With `Nc1ccccc1`, the Potency entry was “inactive”.

Turning to `O=C1OC(c2ccc(O)c(S(=O)(=O)O)c2)(c2ccc(O)c(S(=O)(=O)O)c2)c2c(Br)c(Br)c(Br)c(Br)c21`, the Potency entry is “inactive”.

With `CC(NC(C)(C)C)C(=O)c1cccc(Cl)c1` (configuration not stated), the Potency entry is “inactive”.

Consider `COc1ccc2c3c1O[C@H]1[C@H](O)CC[C@H]4[C@@H](C2)N(C)CC[C@@]341`, for which the Potency result was “inactive”.

On to `C#CC(O)(C=CCl)CC` (configuration not stated), for which the Potency entry is “inactive”.

As for `C[C@]12CC[C@@H]3c4ccc(OC(=O)N(CCCl)CCCl)cc4CC[C@H]3[C@@H]1CC[C@@H]2OP(=O)(O)O`, the Potency result was “inactive”.

`O=c1[nH]c2ccccc2n1C1CCNCC1`: the Potency result was “inactive”.

`Oc1ccc(Cl)cc1`: the Potency result is “inactive”.

Turning to `NC(=O)c1cc([N+](=O)[O-])cc([N+](=O)[O-])c1`, the Potency entry is “inactive”.

With `O=C1c2ccccc2C(=O)c2ccccc21`, the Potency result is “inactive”.

As to `CCc1cc2c(s1)-n1c(C)nnc1CN=C2c1ccccc1Cl`, the Potency entry was “inactive”.

`CN1CC[C@]23c4c5ccc(O)c4O[C@H]2[C@@H](O)CC[C@H]3[C@H]1C5`: the Potency result was “inactive”.

Regarding `C=CCN1C[C@H](C)N([C@H](c2ccc(C(=O)N(CC)CC)cc2)c2cccc(OC)c2)C[C@H]1C`, the Potency result was “inactive”.

In the case of `COC(=O)[C@@H](N)CCCN/C(N)=N/[N+](=O)[O-]`, the Potency entry is “inactive”.

For the molecule `CN1C(=O)CCS(=O)(=O)C1c1ccc(Cl)cc1` (configuration not stated), the Potency result is “inactive”.

Consider `ClCCN1CCCC1`, for which the Potency entry is “inactive”.
